PNC assembly inh: inhibitors of perinucleolar compartment assembly. activity change (PNC), negative = inhibition, % at 10 µM. PC3M PTB-GFP, PNC prevalence imaging, 16 h; active compounds read low. actives 3.1% (n = 140,000). AID 2417;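 active = readout at or below -70, meaning at least 70% loss of cells showing the perinucleolar compartment, a nuclear body marking cancer cells; inconclusive = readout between -30 and a set limit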;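 note: plate controls were DMSO wells for no effect and camptothecin positive control wells for full effect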
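Read-out is percentage of cells bearing a perinucleolar compartment, from automated 20x imaging of fixed, Hoechst-stained PC3M PTB-GFP cells. Cells were seeded 4 h, then exposed 16 h to compound (23 nl of library stock) in duplicate plates.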
ALDH1A1 inh: ALDH1A1 (human) enzyme inhibition | actives 7.3% (n = 220,000) | Purified ALDH1A1, NADH fluorescence, propionaldehyde substrate | AID 1030 | Potency, µM (highest dose often 75.3 µM), for the others: top-dose activity, negative = inhibition, usual class: inhibitors | P00352;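 note: potency is the fitted concentration of half-maximal effect; plate controls were no enzyme wells and a reference inhibitor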
HPGD inh: blocks human HPGD enzyme activity. AID 894. actives 4.3% (n = 150,000). Potency, µM, for inactives: top-dose activity change, negative = inhibition, hits mostly inhibitors. purified HPGD, NADH fluorescence kinetic, PGE2 substrate. P15428; note: potency is the fitted concentration of half-maximal effect
Target sequence (P15428 whole entry, looked up): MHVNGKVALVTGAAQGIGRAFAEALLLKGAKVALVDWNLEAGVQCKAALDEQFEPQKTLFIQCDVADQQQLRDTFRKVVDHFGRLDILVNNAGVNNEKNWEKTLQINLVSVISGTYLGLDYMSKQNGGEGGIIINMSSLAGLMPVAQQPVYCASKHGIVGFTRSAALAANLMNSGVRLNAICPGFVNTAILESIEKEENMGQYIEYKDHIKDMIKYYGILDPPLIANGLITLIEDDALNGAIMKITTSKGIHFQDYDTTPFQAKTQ
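NADH formation kinetics: reaction with 30 uM PGE2 and 1 mM NAD+ (final), 20 nM enzyme, Tris-HCl pH 8 with Tween 20, after 15 min compound preincubation at room temperature. Fluorescence change, last versus first of five reads.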
The depositor's hits bear a star; ? = inconclusive; nt = no result given; [ ] = dose if it differs, or a comment. The list is not random: actives were taken first. Their share in the collection is about 11%. Unless noted, calls come from the whole dose curve; as a rule, active = well fitted inhibition curve with a large enough effect (not every such curve was filed as active); inconclusive = small, poorly fitted or top-dose-only effect, or another doubt; inactive = no such curve, though single readings can be large or run the other way. Unless noted, % is set by controls: 0 for no effect and ±100 for the full control effect.

SMILES	PNC assembly inh	ALDH1A1 inh	HPGD inh
CCn1c2ccccc2c2cc(NC(=O)CSc3nnc(C4CC4)n3Cc3ccco3)ccc21	-24	18µM*	?
CC1(OC(=O)C2CCCC2)C(=O)C=C2C=C(c3ccsc3)N(CCCCO)C=C2C1=O (stereo unspecified)	nt	-3%[13.5 µM]	-7%
CC(C)Cc1c2c([nH]c(=S)c1C#N)CCCC2	?	-8%	22µM*
O=C(CSc1nnnn1C1CCCC1)N1CCCc2ccccc21	?	10µM*	-13%
O=C(NC(=Nc1nc2ccccc2o1)NC(=O)c1ccccc1)c1ccccc1	?	-2%	-11%
O=c1c2cn[nH]c2[nH]c(=S)n1-c1cccc(Cl)c1	?	?	-17%
O=C(/C=C/c1ccccc1)c1cc(Br)ccc(=O)c1O	-21	7.1µM*	20µM*
Cn1cc(/C=N/n2cnc3scc(-c4ccc(Cl)cc4)c3c2=O)c2ccccc21	-99*	?	?
Cc1cc(C)n(CCc2nc(-c3cc4ccccc4o3)cs2)n1	25	?	-11%
COc1ccc(C2C(C(=O)c3cccs3)=C(O)C(=O)N2c2nncs2)cc1 (stereo unspecified)	18	0%	-17%
CCn1c(SCC(=O)N/N=C/c2ccc(O)c(OC)c2)nc2ccccc21	12	?	-11%
CCn1c(=O)cc(OCC(=O)N2CCCCCC2)c2ccccc21	?	?	32µM*
CCc1ccc(NC(=O)c2ccc(C3SCC(=O)N3CCc3ccccc3)cc2)cc1 (stereo unspecified)	-3	?	-7%
O=C(CCN1C(=O)c2ccccc2C1=O)NCc1ccco1	17	?	-4%
COc1ccc(/C=C(/C#N)S(=O)(=O)c2ccc(C)cc2)cc1	-1	-4%	25µM*
CCOc1ccc2c3c(c(=O)oc2c1OCC)CCCC3	?	?	-24%
COc1ccc(CN2CCS(=O)(=O)CC2)cc1OC	nt	-14%	nt
COc1ccc(N(CC(=O)Nc2cccc(N(C)S(C)(=O)=O)c2)S(=O)(=O)c2ccccc2)cc1Cl	nt	-1%	nt
CCn1c2ccccc2c2cc(NS(=O)(=O)c3ccc(C)cc3)ccc21	5	-9%	-16%
Cc1nc2ccccc2n1CC(=O)OCC(=O)NC1CC1	nt	-1%	nt
N#Cc1cc(C(=O)c2ccccc2O)cn(-c2nccs2)c1=O	-5	?	32µM*
CC1(C)CC(=O)C(C=NCCN2CCN(C(=O)c3ccccc3)CC2)=C(O)C1	-22	-38%	-10%
COC(=O)[C@H](CC(C)C)NC(=O)N1CCC(C)CC1	nt	11%	nt
Cc1ccc(CNC(=O)CCCNS(=O)(=O)c2cccc3nonc23)cc1	14	7.1µM*	-12%
CCOc1ccc2nc(SCC(=O)N3CCN(C(=O)c4ccco4)CC3)sc2c1	-13	?	-24%
SMILES	PNC assembly inh	ALDH1A1 inh	HPGD inh
COc1ccc(/C=N/NC(=O)CC2N=C(Cc3ccccc3)NNC2=O)cc1OC (stereo unspecified)	4	8%	-4%
O=C(Cn1nc(C(=O)O)c2ccccc2c1=O)NC12CC3CC(CC(C3)C1)C2	nt	-4%	nt
CCCCCCCC1=Cc2ccccc2C(CC(C)=O)N1C(=O)OC (stereo unspecified)	nt	0%[13.5 µM]	-8%
CC(=O)NCCNc1nc(-c2cccc(C#N)c2)nc2ccccc12	nt	-8%	nt
O=C(Cn1[nH]c(=O)c2ccccc2c1=O)NC1CCCCCC1	-86*	-5%	-2%
C=CCNC(=S)Nc1ccc2nsnc2c1	32	-6%	-11%
CCn1c(CC(=O)Nc2cccc(Cl)c2Cl)nnc1SCCOc1ccc(OC)cc1	8	14µM*	-5%
Cn1cccc1Cc1nnc(SCC(=O)Nc2cccc(F)c2)n1CCc1ccccc1	5	?	-11%
Cc1ccccc1/C=C/c1nc2ccccc2c(=O)n1CCc1ccccc1	9	-6%	-22%
COC(=O)CNC(=O)COC(=O)C(Cc1ccccc1)NC(=O)c1ccco1 (stereo unspecified)	-115*	?	-4%
CCOC(=O)c1cnn(CCOC(=O)c2ccccc2)c1NC(=O)c1ccccc1	-23	3%	-7%
CCCN1C(=O)NC2(O)C(=O)c3ccccc3C12O (stereo unspecified)	?	2%	nt
CC1CN(c2oc(COc3ccc(Cl)cc3Cl)nc2C#N)CC(C)O1 (stereo unspecified)	-100*	5%	?
O=C(/C=C/c1cccc(Cl)c1)c1nc2ccccc2[nH]1	39	2.2µM*	?
CSCCOC(=O)c1[nH]c2c(c1C)C(=O)CC(c1ccco1)C2 (stereo unspecified)	-90*	?	-5%
CC(=O)NS(=O)(=O)c1ccc(NC(=O)CC(C)c2ccccc2)cc1 (stereo unspecified)	nt	1%	nt
O=C(CSc1nnc(-c2ccncc2)n1Cc1ccco1)OC1CCCCC1	?	?	-24%
CC(=C/c1ccccc1)/C=N/n1c(-c2ccco2)n[nH]c1=S	-26	?	5µM*
N#CC(C#N)=C1C=CC=CN1/C(=C\c1ccccc1Cl)C(=O)c1ccccc1	-8	?	7.9µM*
COC(=O)c1n[nH]n(-c2cc(Cl)cc(Cl)c2)c1=O	nt	10µM*	nt
CC1(C)CNc2cc(N)ccc2S1	nt	-1%	nt
c1ccc(-n2ncc3c(NCc4ccco4)ncnc32)cc1	31	?	?
C=CCOC(=O)N[C@H](/C(C(=O)OC)=C(\C)NCc1ccccc1)c1cccc(C(F)(F)F)c1	nt	0%	-3%
COC(=O)c1cnc2ccccc2n1	-26	1%	-12%
CC1=C(C(=O)OCc2ccccc2)C(/C=C/c2ccccc2)N2C(=O)CCSC2=N1 (stereo unspecified)	29	?	-10%
SMILES	PNC assembly inh	ALDH1A1 inh	HPGD inh
C=CCN(C(=O)CSC1=NC(=O)CN1C(C)=O)c1nc(C)c(-c2ccccc2)s1	nt	6.3µM*	nt
Cc1ccc(N=Cc2ccc(N(C)C)cc2)cc1C	nt	0.56µM*	nt
Cc1ccc(C(=O)NCc2ccccc2)cc1Br	39	?	25µM*
Cc1csc(NC(=O)CSc2nnc(NC(=O)COc3ccc(Cl)cc3)s2)n1	?	?	-14%
CCCOC(=O)CC1C(=O)NCCN1C(=O)OC(C)(C)C (stereo unspecified)	nt	-1%	nt
O=C(CCc1nc(-c2ccccc2F)no1)NCCc1ccccc1Cl	-26	?	-6%
COC(=O)c1ccc(NN=Nc2ccc(C)cc2)cc1	8	?	?
CCOC(=O)c1cnc(SC)nc1Oc1cccc(NS(=O)(=O)c2ccc(C)cc2)c1	-23	6%	-8%
COCCn1c(-c2ccccc2F)n[nH]c1=S	?	?	-23%
CC1(C)C(C=C(Cl)Cl)C1C(=O)N1CCN(Cc2ccccc2)CC1 (stereo unspecified)	nt	-7%	nt
CC1(C)Cc2c(C#N)c(OCC(=O)c3ccc(Cl)cc3)nc(-c3ccoc3)c2CO1	-94*	0.4µM*	nt
CCOc1ccccc1N1CCN(Cc2c(C)n(C)n(-c3ccccc3)c2=O)CC1	nt	5%	nt
CCc1cc2c(=O)n(CCC(C)C)c(=S)[nH]c2s1	nt	16µM*	nt
COc1ccc(CC(=O)Nc2ccc(S(=O)(=O)NCC3CCCO3)cc2)cc1 (stereo unspecified)	7	10µM*	22µM*
Cc1ccccc1Nc1nc(-c2sc(NC(=O)c3ccccc3)nc2C)cs1	4	20µM*	?
c1cncc(-c2cncnc2-n2ccnc2)c1	nt	5%	-1%
